In PubChem BioAssay (NCI):
Compounds without any hit were thinned out: in the full panel of roughly 79,000, 15% have a hit. Values without a mark were called inactive. Active and inactive are the calls of the source. Rule as the data show it: active = growth inhibition above about 70%; inactive = the rest.

Assays:
[1] = NCI Yeast Anticancer Drug Screen. Data for the rad50 strain (AID 155);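 also: 0% = growth of vehicle-only cultures of the same strain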; details: S. cerevisiae rad50 strain growth inhibition, hits give high values
In short: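 Inhibition values express reduced yeast growth in compound-treated cultures relative to vehicle-treated controls.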

[2] = NCI Yeast Anticancer Drug Screen. Data for the mec2-1 strain (AID 157); details: S. cerevisiae mec2-1 strain, hits give high values
In short: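 Yeast mec2-1 mutant treated with compound. Readout: growth inhibition vs vehicle controls.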

[3] = NCI Yeast Anticancer Drug Screen. Data for the sgs1 mgt1 strain (AID 161);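 also: 0% = growth of cultures given vehicle only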; details: S. cerevisiae sgs1 mgt1 strain, hits give high values
In short: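 Read-out: growth inhibition vs vehicle controls. Cells: mutant yeast strain deficient in DNA damage repair.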

[4] = NCI Yeast Anticancer Drug Screen. Data for the cln2 rad14 strain (AID 165);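 also: 0% = growth equal to vehicle treated cultures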; details: S. cerevisiae cln2 rad14 strain, hits give high values
In short: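 cln2 rad14 yeast strain; compound exposure; growth inhibition read vs vehicle controls.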

[5] = NCI Yeast Anticancer Drug Screen. Data for the bub3 strain (AID 167); details: S. cerevisiae bub3 mutant strain, hits give high values
In short: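 Steps: expose the mutant yeast strain to compound; grow alongside vehicle-treated cultures; measure growth; express inhibition against the vehicle cultures.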

[6] = NCI Yeast Anticancer Drug Screen. Data for the mlh1 rad18 strain (AID 175); details: S. cerevisiae mlh1 rad18 strain growth inhibition, hits give high values
In short: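 Yeast w/ defined DNA-repair lesions; compound exposure; growth vs vehicle controls → % inhibition.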

[7] = at 5.0 µM (retest, dose inferred, filed as 0.5)
[8] = at 50.0 µM (retest, dose inferred, filed as 5.0)

| Compound | growth inhibition [1, 7] | growth inhibition [1, 8] | growth inhibition ([1]; at 50.0 µM) | growth inhibition [2, 7] | growth inhibition [2, 8] | growth inhibition ([2]; at 50.0 µM) | growth inhibition [3, 7] | growth inhibition [3, 8] | growth inhibition ([3]; at 50.0 µM) | growth inhibition [4, 7] | growth inhibition [4, 8] | growth inhibition ([4]; at 50.0 µM) | growth inhibition [5, 7] | growth inhibition [5, 8] | growth inhibition ([5]; at 50.0 µM) | growth inhibition [6, 7] | growth inhibition [6, 8] | growth inhibition ([6]; at 50.0 µM) |
| --- | --- | --- | --- | --- | --- | --- | --- | --- | --- | --- | --- | --- | --- | --- | --- | --- | --- | --- |
| [O-][n+]1ccccc1S | 99% (active) | 99% (active) | 99.4% (active) | 100% (active) | 100% (active) | 99.7% (active) | 100% (active) | 99% (active) | 99.7% (active) | 99% (active) | 99% (active) | 99.2% (active) | 99% (active) | 99% (active) | 99.3% (active) | 99% (active) | 99% (active) | 99.5% (active) |
| C[CH2][Sn]([CH2]C(=O)OC)([CH2]C(=O)OC)[c]1ccccc1 | 97% (active) | 97% (active) | 83.7% (active) | 98% (active) | 98% (active) | 89.2% (active) | 98% (active) | 98% (active) | 87.8% (active) | 86% (active) | 97% (active) | 84.7% (active) | 98% (active) | 98% (active) | 86% (active) | 97% (active) | 97% (active) | 90.8% (active) |
| Oc1c(Cl)c(Cl)c(O)c(Cl)c1Cl | 65% | 97% (active) | 99.2% (active) | 35% | 99% (active) | 99.3% (active) | 37% | 99% (active) | 99.1% (active) | -2% | 80% (active) | 95.7% (active) | 64% | 97% (active) | 99.1% (active) | 47% | 98% (active) | 98.8% (active) |
| CC(=O)NC1C(O[C@H]2CC[C@@]3(C)C(CC[C@]4(C)C3CC=C3C5CC(C)(C)CC[C@]5(C(=O)O)CCC34C)C2(C)C)OC(CO)C(O)C1O (stereo not given in full) | 42% | 98% (active) | 91% (active) | 69% | 99% (active) | 92.8% (active) | 44% | 99% (active) | 90.2% (active) | 74% (active) | 99% (active) | 91% (active) | 77% (active) | 98% (active) | 91.2% (active) | 48% | 99% (active) | 90% (active) |
| CC(=O)C(CN(C)Cc1ccccc1)C(c1ccccc1)c1c(O)c2ccccc2oc1=O (stereo not given) | 26% | 26% | 68.5% | 1% | 1% | 56.2% | 24% | 24% | 71.7% (active) | -9% | -9% | 47.5% | -1% | -1% | 70.7% (active) | 11% | 11% | 76.5% (active) |
| C/C(=N\N=C(/[Se])N1CCC(C)CC1)c1ccccn1 | 27% | 94% (active) | 94.5% (active) | 24% | 91% (active) | 96% (active) | 9% | 71% (active) | 99.2% (active) | 4% | -9% | 47% | 6% | 20% | 84.5% (active) | 4% | 76% (active) | 98% (active) |
| Cc1ccc(NCc2ccccc2)cc1[As](=O)(O)O | -1% | 97% (active) | 47% | -2% | 96% (active) | 12.9% | -4% | 67% | 8.3% | -5% | 94% (active) | -16.8% | -2% | 99% (active) | 41.5% | -1% | 99% (active) | 66.3% |
| [CH3][Sn]([CH3])([Br])[Br].c1ccc(-c2nnc(-c3ccccn3)nc2-c2ccccc2)cc1 | -3% | 80% (active) | 20.4% | -16% | 58% | 32.9% | -9% | 53% | 16.4% | -17% | 90% (active) | 11.8% | -4% | 87% (active) | -3.3% | -23% | 47% | 23.8% |
| O=C(N/N=C/c1cc(Br)cc(Br)c1[O-])c1ccccc1O.O=C(N/N=C/c1cc(Br)cc(Br)c1[O-])c1ccccc1O.[Zn+2] | 96% (active) | 98% (active) | 52.5% | 96% (active) | 96% (active) | 90.7% (active) | 97% (active) | 98% (active) | 85.5% (active) | 94% (active) | 96% (active) | 64.5% | 95% (active) | 96% (active) | 88.1% (active) | 95% (active) | 97% (active) | 83.5% (active) |
| C[n+]1c(/C=C/c2ccc(O)c3ccccc23)[se]c2ccccc21 | -3% | 78% (active) | 84.8% (active) | -13% | 40% | 47.4% | -24% | 76% (active) | 87.1% (active) | -2% | 16% | 41.2% | -5% | 20% | 74.6% (active) | 13% | 81% (active) | 78.9% (active) |
